Out of some 21,000 compounds screened, fewer than 10 were called active.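 The calls were made as follows: active = inhibition above 50% at the 20 µM single-dose screen; inactive = the rest.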 Not all results are given here.
Biological target: Alkaline phosphatase, tissue-nonspecific isozyme (Homo sapiens) (UniProt P05186)
Assay: human TNAP enzyme inhibitors, primary screen, biochemical, colorimetric, p-nitrophenol readout (AID 615);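 also: 0% = DMSO only wells and 100% = 1 mM levamisole wells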
Conditions: purified TNAP, pNPP hydrolysis, absorbance 405 nm; at 20 µM; hits give high values

Sequence of Alkaline phosphatase, tissue-nonspecific isozyme (Homo sapiens) (P05186 whole entry, looked up): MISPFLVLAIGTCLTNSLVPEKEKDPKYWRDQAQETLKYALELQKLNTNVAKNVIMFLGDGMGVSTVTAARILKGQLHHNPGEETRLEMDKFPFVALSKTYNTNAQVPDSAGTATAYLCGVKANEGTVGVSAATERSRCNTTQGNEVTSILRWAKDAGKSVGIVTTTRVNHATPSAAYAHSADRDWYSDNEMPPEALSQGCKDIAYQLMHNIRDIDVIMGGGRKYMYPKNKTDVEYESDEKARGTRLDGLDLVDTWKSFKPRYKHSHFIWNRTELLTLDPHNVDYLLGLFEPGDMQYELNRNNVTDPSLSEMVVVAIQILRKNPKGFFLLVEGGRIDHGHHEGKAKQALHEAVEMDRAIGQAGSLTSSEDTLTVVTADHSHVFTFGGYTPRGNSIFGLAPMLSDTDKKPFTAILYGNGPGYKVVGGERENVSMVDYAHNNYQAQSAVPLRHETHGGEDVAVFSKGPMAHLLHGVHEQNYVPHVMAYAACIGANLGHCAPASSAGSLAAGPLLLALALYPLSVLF

inhibition, inactive:
CCOc1cccc(NC(=O)C2CCCN(S(=O)(=O)c3ccc(OC)cc3)C2)c1 (centres undefined) -1.6%
O=c1[nH]c(=O)n(Cc2ccco2)c2c1C(C(F)(F)F)(C(F)(F)F)N=C(c1ccco1)N2 1.6%
CCN(CC)C(=O)CSc1nnc(-c2ccc(S(=O)(=O)NCc3ccccc3Cl)cc2)o1 3.4%
CCN(CC)CCN1C(=O)C(=O)/C(=C(/O)c2ccc(OC)c(OC)c2)C1c1ccccn1 (centres undefined) -8.8%
CCCOC(=O)C1=C(C)NC2=C(C(=O)C(C(=O)OC)C(C)C2)C1c1ccc(N(C)C)cc1 (centres undefined) 6.3%
COC(=O)c1cccc(NC(=O)CN2CCC(NC(=O)c3cc(OC)c(OC)c(OC)c3)CC2)c1 4.5%
Cn1nnnc1SCC(=O)N1CCN(Cc2ccccc2)CC1 3.1%
CCn1c(Cc2ccccc2)nnc1SCc1nc2ccccc2c(=O)[nH]1 2.9%
c1ccc(-n2ncc3c(N4CCCC4)ncnc32)cc1 4.2%
CC1(C)C2CCC1(C)C(OC(=O)CCn1ccnc1)C2 (centres undefined) 3.3%
Cc1cc(NC(=O)CCC(=O)N(c2cccc(F)c2)C(C(=O)NC2CCCC2)c2ccncc2)no1 (centres undefined) 2.9%
CCn1c(SCC(=O)c2ccc(Cl)s2)nnc1-c1cccs1 3.7%
COc1ccc2[nH]c3ccc(OC)cc3c2c1 6.8%
O=C(NCCN1CCOCC1)c1c(F)c(F)c(F)c(F)c1F -0.8%
CCOC(=O)c1ccc(N2C(=O)CC(Sc3nc(O)c(CC)c(=O)[nH]3)C2=O)cc1 (centres undefined) -2.3%
CC(C)c1nc(N2CCOCC2)c(C#N)c2c1COC(C)(C)C2 -4.2%
Cc1ccc2c(c1)c1ncn(CCC3=CCCCC3)c(=O)c1n2C 1.2%
CC1(C)CC(=O)C2=C(C1)NCN(CCCN1CCOCC1)C2 3%
c1ccc2c(NCC3CCCO3)nc(-c3ccncc3)nc2c1 (centres undefined) 3.1%
Cc1ccn2cc(C(=O)NC3CCN(Cc4ccccc4)CC3)nc2c1 -6.8%
CCC(C)(C)n1nnnc1C(c1cccs1)N1CCN(Cc2ccccc2)CC1 (centres undefined) -10%
COc1ccc(NC(=O)CSc2nnc(-c3cccs3)n2Cc2ccco2)cc1OC 3.1%
N#CNC1=NCN(CCc2ccccc2)CN1 4.9%
C=CCN1C(=O)C(O)(CC(=O)c2ccc(Cl)cc2)c2ccccc21 (centres undefined) 5.4%
CCc1ccc(-c2nnn(Cc3nc4ccccc4s3)n2)cc1 3%
O=C1[C@@H]2C(Cc3ccc(O)cc3)NC3(C(=O)Nc4ccc(F)cc43)[C@@H]2C(=O)N1c1ccc(F)cc1 (some centres undefined) 1.7%
COC(=O)c1ccccc1NC(=O)CN(Cc1ccccc1)S(C)(=O)=O 6%
CCCc1nc2ccccc2c(C(=O)OCc2nnc(-c3cc(OC)c(OC)c(OC)c3)o2)c1CC 1.2%
CCOC(=O)c1cc2occc2n1CC(=O)NC1CCC(C)CC1 (centres undefined) 5.1%
CCOc1cccc(=O)c2c(C)n(CC3CCCO3)c(C)c12 (centres undefined) -12.4%
O=C(NC1CC2CCCC(C1)N2C(=O)N1CCCCC1)C1CCCCC1 (centres undefined) 4.8%
CCOC(=O)C1C(=O)NC(N2CCN(c3ccccc3)CC2)=NC1c1ccco1 (centres undefined) 2.1%
CCN(Cc1cc2cc(C)ccc2[nH]c1=O)S(=O)(=O)c1ccccc1 6.4%
O=C(NCCCCO)C(F)(F)C(F)(F)C(F)(F)C(=O)NCCCCO 4.2%
Cc1cc(N2C(=O)C(=O)/C(=C(/O)c3ccccc3)C2c2cccc(Br)c2)no1 (centres undefined) 0.9%
CN(c1nc2ccccc2n2c(-c3ccco3)nnc12)S(=O)(=O)c1ccccc1 4.7%
CC(=O)c1cccc(NC(=O)N2CCCC2C(=O)NCCC(C)C)c1 (centres undefined) 7.2%
Cc1ccc(F)cc1NC(=O)c1cccc(N(C)C)c1 5%
CC1=C2C(=O)OC(c3ccoc3)C2(C)CCC1 (centres undefined) 0%
CCOC(=O)CSc1nnc(-c2ccco2)n1C 3%
Cc1ccc(C(=O)OCC(=O)NCc2ccc3c(c2)OCO3)s1 3.6%
Cc1ccc(S(=O)(=O)N2CCC(C(=O)OCC(=O)N3CC(=O)Nc4ccccc43)CC2)cc1 5.7%
CCCCCNC(=O)Cc1ccc(OC)cc1 2.1%
Cc1nc(NCc2ccccc2)c(C(N)=O)c2c1COC(C)(C)C2 3%
CC(=O)N(Cc1cccs1)C1CCOC(C)(C)C1 (centres undefined) 2.9%
CSc1nc(O)c(Cc2ccccc2)c(=O)[nH]1 0.9%
CC(C)C(NC(=O)c1cccc(S(=O)(=O)N2CCOCC2)c1)C(=O)NCCc1ccccn1 (centres undefined) 4.3%
CSCCC1NC2(C(=O)Nc3ccc(Cl)cc32)[C@@H]2C(=O)N(C3CCCC3)C(=O)[C@H]12 (some centres undefined) 7.3%
Cc1cnc(NC(=O)CSc2nnc(-c3ccc(Cl)cc3Cl)n2N)s1 -1.5%
COc1ccc(-c2c3c(=O)n(C)c(=O)n(C)c3cn2NC(C)=O)cc1 3.2%
CCSC1=C(C#N)C(=O)n2c1cc1c2CCCC1 1.7%
Cc1cc(C(=O)N2CCN(c3ccccn3)CC2)c(C)o1 6%
COc1cccc(-c2nnc(N(C)C(=O)c3ccno3)s2)c1 2.3%
CC(=O)N1CSCC1C(=O)O (centres undefined) 8.6%
COc1ccc(O)c(C=Nc2cc(C)on2)c1 5.7%
O=C1CSC(=O)N1CCOCCN1C(=O)CSC1=O 4.8%
COc1ccc(C2CC(c3ccc(C)cc3)Nc3nc(N)nn32)cc1 (centres undefined) 3.3%
CC1(C)CC(=O)C(C2=NC(C)(C)Cc3ccccc32)=C(O)C1 -1%
CCn1c(SCC(=O)NCc2ccco2)nnc1-c1ccc(N)cc1 0.2%
CCOc1cc(C)c(Cl)cc1S(=O)(=O)n1nnc2ccccc21 3.6%
CC1CCCN(C(=O)Cn2c(=O)oc3ccccc32)C1 (centres undefined) 3.7%
O=C(Nc1c(Cl)cccc1Cl)C1CCC1 3.6%
Cc1cc(C)nc(SCc2ccccc2C#N)n1 1.7%
COc1ccccc1Nc1ncc(C(C)=O)c(C)n1 1.9%
O=C(O)CN(Cc1ccco1)S(=O)(=O)c1ccccc1 0%
CCC(=O)Nc1ccc(C(=O)Nc2ccc3c(c2)C(=O)N(CC2CCCO2)C3=O)cc1 (centres undefined) 3.2%
CCCc1cc(=O)n2[nH]c(SCc3ccccc3)nc2n1 4.4%
N#Cc1nc(-c2ccc(OCc3ccccc3)cc2)oc1NCCCN1CCOCC1 4%
O=S(=O)(NCc1cccnc1)c1ccc(Br)s1 2.9%
Cc1ccc(C(=O)N2CCN(C3CCCCC3)CC2)s1 2.5%
COC(=O)c1cc(NC(=O)CN2CCC(C(N)=O)(N3CCCCC3)CC2)cc(C(=O)OC)c1 -6.8%
COc1cccc(NC(=O)c2ccccc2SC)c1 0.3%
COC(=O)c1ccc2c(c1)S(=O)(=O)NC(=NCCCN1CCOCC1)S2 3.7%
O=C(c1ccco1)N(Cc1nc2ccccc2c(=O)[nH]1)C1CCCC1 -5.2%
Cc1ccccc1OCCC(=O)Nc1c(C)n(C)n(-c2ccccc2)c1=O 0%
Cc1cc(C)c(C(=O)CN2C(=O)CCC2=O)cc1C 5%
O=S(=O)(c1ccccc1)N(CC(O)CN1CCCCC1)c1ccccc1 (centres undefined) -1.4%
COC(=O)c1ccccc1NC(=O)c1ccccc1NS(C)(=O)=O 8.2%
COC(=O)c1cc(Cl)c(NC(=O)c2ccco2)cc1OC -4.4%
COc1cc(OC)cc(C(=O)Nc2ncc3c(n2)CC(C)(C)CC3=O)c1 3.1%
CC1CCCCC1NC(=O)CSc1nnc(N)s1 (centres undefined) 0%
COc1ccc(CNC(=O)c2cc3c(=O)n4ccccc4nc3n(CC3CCCO3)c2=N)cc1 (centres undefined) 0.4%
COc1c(F)c(F)c(-c2csc(N)n2)c(F)c1F 1%
COC(=O)c1cccc(NC(=O)CSc2nc(C)cc(=O)[nH]2)c1 6.2%
CC(NCCO)C(=O)C12CC3CC(CC(C3)C1)C2 (centres undefined) 6.7%
CCn1nc(NC(=O)c2ccco2)c2cc3ccc(C)cc3nc21 4.2%
COc1ccc(CNC2CCCCC2)cc1 3.7%
CC(C)[C@H](NC(=O)Nc1ccc(S(N)(=O)=O)cc1)C(=O)O 4.9%
O=S(=O)(NCc1ccc2c(c1)OCO2)c1cccc2nsnc12 5.8%
Cc1ccc(S(=O)(=O)N2CCOCC2)cc1C(=O)NCc1ccc(F)cc1 0%
O=C(NCC1CCCO1)C(C(=O)c1ccccc1)n1cc(Cl)ccc1=O (centres undefined) 6.1%
Cc1nnc(N(Cc2ccco2)C(=O)c2ccno2)s1 1.8%
O=C(Nc1ccc2c(c1)OCCO2)c1ccncc1 3.7%
CCOC(=O)c1sc(/N=C/Nc2nc(C)c(C(=O)OCC)s2)nc1C 0%
COc1ccc(N(Cc2cc3cc(OC)ccc3[nH]c2=O)S(C)(=O)=O)cc1 2.6%
O=C(CSc1ncccn1)NCCc1ccccc1 1.9%
CC12CCC(C(=O)N(CCC#N)CCC#N)(CC1=O)C2(C)C (centres undefined) 5.5%
CNC(=O)CSc1nnc(CCc2ccccc2)n1-c1ccccc1 -9%
O=C(CCCOc1ccccc1)Nc1cccc(C(=O)O)c1 7.6%

— PubChem BioAssay AID615 (Sanford-Burnham Center for Chemical Genomics, 2007)
